# In PubChem BioAssay (NCATS):
# A number with no mark means an inactive call. Results filed as inconclusive are left out. Active and inactive are the calls of the source. Calls follow the shape of the dose curve; as a rule, active = well fitted curve in the direction sought with a large enough effect; inconclusive = small, poorly fitted or top-dose-only effect, or another doubt; inactive = no such curve, though single readings can be large; an effect the other way counts as inactive or inconclusive.
# Columns and labels:
# [1] = Quantitative High-Throughput drug screen in 47 multiple myeloma cell lines against the NCATS MIPE library collection: OPM1_PLB cell viability assay (AID 1918989); also: nearly all actives have a fitted effect of over 40% in size; also: potency is read from the fitted curve at half-maximal effect
# In short: (§1)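 Viability after 48 h drug exposure was measured as ATP-dependent luminescence. Cells, 500 per well, sat at 37 °C under 5% CO2; DMSO wells set 100%, media-only wells 0%.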
# [2] = Quantitative High-Throughput drug screen in 47 multiple myeloma cell lines against the NCATS MIPE library collection: SKMM1_PLB cell viability assay (AID 1919863); settings: SKMM1 myeloma viability, CellTiter-Glo ATP, 48 h; viability: hits give low values; also: nearly all actives have a fitted effect of over 35% in size; also: potency is read from the fitted curve at half-maximal effect
# In short: as §1
# [3] = Quantitative High-Throughput drug screen in 47 multiple myeloma cell lines against the NCATS MIPE library collection: VP6_DJ cell viability assay (AID 1919867); also: nearly all actives have a fitted effect of over 40% in size; also: potency is read from the fitted curve at half-maximal effect
# In short: as §1
# [4] = Quantitative High-Throughput drug screen in 47 multiple myeloma cell lines against the NCATS MIPE library collection: PCM6_Riken cell viability assay (AID 1919870); also: nearly all actives have a fitted effect of over 30% in size; also: potency is read from the fitted curve at half-maximal effect
# In short: as §1
# [5] = Quantitative High-Throughput drug screen in 47 multiple myeloma cell lines against the NCATS MIPE library collection: U266_ATCC cell viability assay (AID 1919864); also: nearly all actives have a fitted effect of over 35% in size; also: potency is read from the fitted curve at half-maximal effect
# In short: as §1
# [6] = Quantitative High-Throughput drug screen in 47 multiple myeloma cell lines against the NCATS MIPE library collection: XG6_PLB cell viability assay (AID 1919865); also: nearly all actives have a fitted effect of over 40% in size; also: potency is read from the fitted curve at half-maximal effect
# In short: as §1
# [7] = Quantitative High-Throughput drug screen in 47 multiple myeloma cell lines against the NCATS MIPE library collection: XG1_PLB cell viability assay (AID 1919866); also: nearly all actives have a fitted effect of over 35% in size; also: potency is read from the fitted curve at half-maximal effect
# In short: as §1
# [8] = Quantitative High-Throughput drug screen in 47 multiple myeloma cell lines against the NCATS MIPE library collection: UTMC2_PLB cell viability assay (AID 1919868); settings: CellTiter-Glo ATP luminescence, 48 h; viability (% of DMSO control): at 45.8 µM (top of the series); also: nearly all actives have a fitted effect of over 55% in size; also: potency is read from the fitted curve at half-maximal effect
# In short: as §1
# [9] = Quantitative High-Throughput drug screen in 47 multiple myeloma cell lines against the NCATS MIPE library collection: PE2_PLB cell viability assay (AID 1919869); also: nearly all actives have a fitted effect of over 35% in size; also: potency is read from the fitted curve at half-maximal effect
# In short: as §1
# [10] = Quantitative High-Throughput drug screen in 47 multiple myeloma cell lines against the NCATS MIPE library collection: RPMI8226_ATCC cell viability assay (AID 1919871); also: nearly all actives have a fitted effect of over 30% in size; also: potency is read from the fitted curve at half-maximal effect
# In short: as §1
# [11] = Quantitative High-Throughput drug screen in 47 multiple myeloma cell lines against the NCATS MIPE library collection: OPM2_DSMZ cell viability assay (AID 1919872); also: nearly all actives have a fitted effect of over 30% in size; also: potency is read from the fitted curve at half-maximal effect
# In short: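 Myeloma cell lines, 500 cells per well, exposed to MIPE 4.0 library compounds for 48 h at 37C, 5% CO2. Viability from ATP by CellTiter-Glo luminescence; normalised to DMSO (100%) and media-only (0%) wells.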
# [12] = Quantitative High-Throughput drug screen in 47 multiple myeloma cell lines against the NCATS MIPE library collection: KMS11_JCRBsus cell viability assay (AID 1919873); also: nearly all actives have a fitted effect of over 50% in size; also: potency is read from the fitted curve at half-maximal effect
# In short: as §1
# [13] = Quantitative High-Throughput drug screen in 47 multiple myeloma cell lines against the NCATS MIPE library collection: KMS28BM_JCRB cell viability assay (AID 1919874); also: nearly all actives have a fitted effect of over 35% in size; also: potency is read from the fitted curve at half-maximal effect
# In short: as §1
# [14] = target: Cytochrome P450 3A4 (Homo sapiens) (UniProt P08684); assay: qHTS for inhibitors of CYP3A4 against the NCATS DSHEA and TCM libraries (AID 1919971);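 also: % is scaled to controls: 0 for no effect and ±100 for the full control effect; inhibition lowers luminescence from luciferin made by CYP3A4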
# In short: (§2)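 Luminescent P450-Glo readout. Enzyme plus pro-luciferin substrate in manufacturer buffer (typically 100 mM KPO4); 15 min RT preincubation; 1x NADPH regenerating system, 30-45 min RT in the dark; detection reagent 30 min.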
# [15] = target: Cytochrome P450 2D6 (Homo sapiens) (UniProt P10635); assay: qHTS for inhibitors of CYP2D6 against the NCATS DSHEA and TCM libraries (AID 1919972); also: % is scaled to controls: 0 for no effect and ±100 for the full control effect
# In short: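 Steps: enzyme plus luciferin substrate dispensed; test substances pinned; 15 min RT; 1x NADPH regenerating solution added, 30–45 min RT protected from light; detection reagent, 30 min RT; luminescence measured. Minus-enzyme wells as background.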
# [16] = target: Cytochrome P450 2C9 (Homo sapiens) (UniProt P11712); assay: qHTS for inhibitors of CYP2C9 against the NCATS DSHEA and TCM libraries (AID 1919973);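 also: luminogenic pro-luciferin CYP2C9 substrate turned into luciferin with NADPH regeneration; % is scaled to controls: 0 for no effect and ±100 for the full control effect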
# In short: as §2
# [17] = target: Cytochrome P450 2C19 (Homo sapiens) (UniProt P33261); assay: qHTS for inhibitors of CYP2C19 against the NCATS DSHEA and TCM libraries (AID 1919974); settings: CYP2C19 enzyme inhibition, luminescence qHTS;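 also: luminescence from luciferin released by CYP2C19 oxidation of a pro-luciferin substrate; potency is read from the fitted curve at half-maximal effect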
# In short: as §2
# [18] = KB-3-1 P-gp reporter qHTS against the NCATS DSHEA and TCM libraries (AID 1919975); also: 0% is about no effect
# In short: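 Parental KB-3-1 human cervical adenocarcinoma cells (500 cells/well, DMEM + 10% FBS) were treated with substances for ~72 h at 37C; viability was read by CellTiter-Glo luminescence.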
# [19] = qHTS Counterscreen for compound interference against the NCATS DSHEA and TCM libraries (AID 1919978); settings: firefly luciferase detection reagent interference, luminescence; also: % of control where 0% means no effect
# In short: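 D-luciferin (1 uM final) or 100 mM potassium phosphate buffer alone was preincubated 15 min at RT with compounds (19.5 nM to 39.8 uM final). Luciferin detection reagent was then added and luminescence read after 30 min at RT.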
# [20] = Dual reporter qHTS for agonist of Pregnane X Receptor (hPXR) against the NCATS DSHEA and TCM libraries: Fluorescence readout (AID 1920058); also: 0% is about no effect
# In short: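 hPXR-Luc HepG2 cells (2000/well) in phenol red-free medium with charcoal-stripped FBS attached for 5 h, then were exposed to compounds for about 24 h at 37 °C. Viability was read by CellTiter-Fluor fluorescence (Ex/Em 405/540 nm) after 1 h.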
# Cytochrome P450 2C19 (Homo sapiens), sequence (P33261 whole entry, looked up): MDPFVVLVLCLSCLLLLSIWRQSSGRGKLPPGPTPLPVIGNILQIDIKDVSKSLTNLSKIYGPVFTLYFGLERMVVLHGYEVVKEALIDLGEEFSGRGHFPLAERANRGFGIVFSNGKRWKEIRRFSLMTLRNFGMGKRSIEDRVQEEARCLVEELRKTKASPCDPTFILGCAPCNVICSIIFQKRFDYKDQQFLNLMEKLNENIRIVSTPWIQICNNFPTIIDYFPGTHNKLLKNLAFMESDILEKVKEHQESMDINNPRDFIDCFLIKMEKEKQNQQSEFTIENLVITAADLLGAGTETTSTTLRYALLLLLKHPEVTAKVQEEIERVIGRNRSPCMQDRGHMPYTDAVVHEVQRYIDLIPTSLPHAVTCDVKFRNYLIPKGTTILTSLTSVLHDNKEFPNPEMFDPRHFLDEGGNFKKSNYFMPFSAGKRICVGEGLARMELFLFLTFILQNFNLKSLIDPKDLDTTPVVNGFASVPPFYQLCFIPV
# Cytochrome P450 3A4 (Homo sapiens), sequence (P08684 whole entry, looked up): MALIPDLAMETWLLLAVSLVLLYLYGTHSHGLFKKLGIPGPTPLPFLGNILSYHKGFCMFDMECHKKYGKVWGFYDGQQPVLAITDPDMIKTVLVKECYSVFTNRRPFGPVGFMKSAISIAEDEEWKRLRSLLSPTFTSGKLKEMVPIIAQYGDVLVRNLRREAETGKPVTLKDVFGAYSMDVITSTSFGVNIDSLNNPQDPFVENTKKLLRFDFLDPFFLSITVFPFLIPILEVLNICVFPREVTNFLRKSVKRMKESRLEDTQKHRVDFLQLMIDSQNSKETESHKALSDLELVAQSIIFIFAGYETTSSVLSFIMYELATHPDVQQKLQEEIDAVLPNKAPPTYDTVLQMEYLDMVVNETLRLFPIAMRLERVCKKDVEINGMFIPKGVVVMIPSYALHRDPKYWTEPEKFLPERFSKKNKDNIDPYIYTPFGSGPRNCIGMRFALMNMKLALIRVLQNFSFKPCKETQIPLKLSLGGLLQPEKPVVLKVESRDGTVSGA
# Cytochrome P450 2D6 (Homo sapiens), sequence (P10635 whole entry, looked up): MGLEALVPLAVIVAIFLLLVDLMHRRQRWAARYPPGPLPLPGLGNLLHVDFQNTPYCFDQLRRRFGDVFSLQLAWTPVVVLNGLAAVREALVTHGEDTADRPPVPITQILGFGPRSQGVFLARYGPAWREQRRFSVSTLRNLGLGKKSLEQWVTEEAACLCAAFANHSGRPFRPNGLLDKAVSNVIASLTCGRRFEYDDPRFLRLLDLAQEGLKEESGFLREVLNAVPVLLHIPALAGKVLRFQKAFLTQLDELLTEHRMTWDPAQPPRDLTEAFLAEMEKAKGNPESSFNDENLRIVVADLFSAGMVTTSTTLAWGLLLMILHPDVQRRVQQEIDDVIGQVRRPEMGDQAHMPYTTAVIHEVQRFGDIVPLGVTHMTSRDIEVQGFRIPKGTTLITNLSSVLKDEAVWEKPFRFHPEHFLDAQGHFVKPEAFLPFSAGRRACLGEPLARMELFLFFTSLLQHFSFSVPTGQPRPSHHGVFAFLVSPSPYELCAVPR
# Cytochrome P450 2C9 (Homo sapiens), sequence (P11712 whole entry, looked up): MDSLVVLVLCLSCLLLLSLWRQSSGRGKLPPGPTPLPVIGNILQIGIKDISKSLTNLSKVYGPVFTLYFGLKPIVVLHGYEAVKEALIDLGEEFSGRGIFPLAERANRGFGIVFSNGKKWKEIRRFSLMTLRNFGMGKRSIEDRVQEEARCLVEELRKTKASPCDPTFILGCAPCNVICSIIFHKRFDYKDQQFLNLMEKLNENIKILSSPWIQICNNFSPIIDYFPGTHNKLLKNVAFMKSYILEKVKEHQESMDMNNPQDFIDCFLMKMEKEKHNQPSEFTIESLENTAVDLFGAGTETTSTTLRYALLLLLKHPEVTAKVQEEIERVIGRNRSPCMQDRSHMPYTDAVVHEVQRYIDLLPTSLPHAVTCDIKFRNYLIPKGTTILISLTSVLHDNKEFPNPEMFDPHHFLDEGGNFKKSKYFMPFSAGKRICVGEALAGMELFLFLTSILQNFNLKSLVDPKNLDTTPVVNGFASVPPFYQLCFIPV
structure (smiles),measurement,setting,value
CC(C)n1nc(-c2ccc3oc(N)nc3c2)c2c(N)ncnc21,Potency,[1],0.001 µM (active)
same,Potency,[2],0.0074 µM (active)
same,Potency,[3],0.001 µM (active)
same,Potency,[4],0.0662 µM (active)
Cc1ccc(Nc2cc(-c3cccc(N4C(=O)c5ccccc5C4=O)c3)ncn2)cc1NS(C)(=O)=O,Potency,[1],23.5 µM (active)
same,Potency,[5],23.5 µM (active)
same,Potency,[6],8.33 µM (active)
same,Potency,[7],18.7 µM (active)
same,Potency,[3],14.8 µM (active)
same,Potency,[8],20.9 µM (active)
same,Potency,[9],16.6 µM (active)
same,Potency,[4],14.8 µM (active)
same,Potency,[10],inactive
same,Potency,[11],26.4 µM (active)
same,Potency,[12],20.9 µM (active)
C[C@]12CC[C@@H]3c4ccc(O)cc4CC[C@H]3[C@H]1C[C@@H](O)[C@H]2O,Potency,[1],inactive
same,Potency,[5],18.7 µM (active)
same,Potency,[6],5.9 µM (active)
same,Potency,[7],inactive
same,Potency,[8],inactive
same,Potency,[11],inactive
same,Potency,[13],inactive
COCCOc1nc(-c2ccc(Cl)c(Cl)c2)n(-c2ccc(NC(=O)CCl)cc2)n1,Potency,[1],20.9 µM (active)
same,Potency,[5],26.4 µM (active)
same,Potency,[6],14.8 µM (active)
same,Potency,[7],16.6 µM (active)
same,Potency,[3],20.9 µM (active)
same,Potency,[8],20.9 µM (active)
same,Potency,[9],18.7 µM (active)
same,Potency,[4],16.6 µM (active)
same,Potency,[10],20.9 µM (active)
same,Potency,[11],inactive
same,Potency,[13],16.6 µM (active)
COc1ccc(-c2coc3cc(O)ccc3c2=O)cc1,Potency,[1],inactive
same,Potency,[5],inactive
same,Potency,[6],inactive
same,Potency,[7],inactive
same,Potency,[3],inactive
same,Potency,[9],inactive
same,Potency,[4],inactive
same,Potency,[11],inactive
same,Potency,[12],18.7 µM (active)
same,outcome,[14],inactive
same,outcome,[15],inactive
same,outcome,[16],inactive
same,Potency,[17],14.1 µM (active)
same,outcome,[18],inactive
same,max response,[19],-1.37%
same,outcome,[20],inactive
O=c1cc(-c2ccccc2)oc2cc(O)c(O)c(O)c12,Potency,[1],11.8 µM (active)
same,Potency,[2],18.7 µM (active)
same,Potency,[4],inactive
same,Potency,[10],inactive
same,Potency,[13],inactive
O=C1NC(=O)C(=Cc2ccc3c(c2)OC(F)(F)O3)S1,Potency,[1],7.43 µM (active)
same,Potency,[5],inactive
same,Potency,[6],1.66 µM (active)
same,Potency,[3],14.8 µM (active)
same,Potency,[8],23.5 µM (active)
same,Potency,[9],20.9 µM (active)
same,Potency,[4],4.18 µM (active)
same,Potency,[11],inactive
same,Potency,[12],inactive
same,Potency,[13],inactive
CN(C)Cc1cccc(N=C(c2ccccc2)c2c(O)[nH]c3cc(C(=O)N(C)C)ccc23)c1,Potency,[1],18.7 µM (active)
same,Potency,[5],18.7 µM (active)
same,Potency,[6],18.7 µM (active)
same,Potency,[3],13.2 µM (active)
same,Potency,[8],16.6 µM (active)
same,Potency,[9],20.9 µM (active)
same,Potency,[4],10.5 µM (active)
same,Potency,[10],10.5 µM (active)
NS(=O)(=O)c1ccc(NC2=CC(=O)c3ccccc3C2=O)cc1,Potency,[1],6.62 µM (active)
same,Potency,[2],4.69 µM (active)
same,Potency,[3],5.9 µM (active)
same,Potency,[9],14.8 µM (active)
same,Potency,[10],inactive
same,Potency,[11],inactive
same,Potency,[13],inactive
OC[C@H]1O[C@@H](n2cnc3c2NC=NC[C@@H]3O)C[C@H]1O,Potency,[1],inactive
same,viability,[2],110%
same,Potency,[3],14.8 µM (active)
same,Potency,[8],inactive
same,Potency,[9],11.8 µM (active)
same,Potency,[10],inactive
same,Potency,[11],inactive
N#CC1(c2ccc(NC(=O)c3cccnc3NCc3ccncc3)cc2)CCCC1,Potency,[1],16.6 µM (active)
same,Potency,[5],inactive
same,Potency,[6],18.7 µM (active)
same,Potency,[7],20.9 µM (active)
same,Potency,[3],14.8 µM (active)
same,Potency,[9],18.7 µM (active)
same,Potency,[11],inactive
Cc1ccn(-c2ccc(-c3ncco3)cc2)c(=O)c1-c1ccc2nc(N)ncc2c1,Potency,[1],3.72 µM (active)
same,viability,[2],99.5%
same,Potency,[7],3.72 µM (active)
same,Potency,[3],1.66 µM (active)
same,Potency,[9],4.69 µM (active)
same,Potency,[10],inactive
same,Potency,[13],inactive
O=c1cc(-c2ccc(O)cc2)oc2cc(O)cc(O)c12,Potency,[17],6.31 µM (active)
same,outcome,[18],inactive
same,max response,[19],-0.0344%
same,outcome,[20],inactive
Nc1ncnc2c1nc(Cl)n2[C@@H]1O[C@H](CO)[C@@H](O)[C@@H]1O,Potency,[2],14.8 µM (active)
same,Potency,[5],14.8 µM (active)
same,Potency,[6],1.18 µM (active)
same,Potency,[7],16.6 µM (active)
same,Potency,[3],1.32 µM (active)
same,Potency,[9],0.235 µM (active)
same,Potency,[12],20.9 µM (active)
same,Potency,[13],13.2 µM (active)
COc1ccc(-c2nc(N3CCOCC3)c3sc(CN(C)c4ncc(C(=O)NO)cn4)cc3n2)cn1,Potency,[1],inactive
same,Potency,[3],inactive
same,Potency,[9],0.001 µM (active)
same,Potency,[11],0.0021 µM (active)
same,Potency,[12],inactive
same,Potency,[13],inactive
COc1ccc2cccc(CCNC(C)=O)c2c1,viability,[2],129%
same,Potency,[6],inactive
same,Potency,[7],inactive
same,Potency,[3],5.26 µM (active)
same,Potency,[9],inactive
same,Potency,[4],inactive
same,Potency,[11],inactive
same,Potency,[12],inactive
same,Potency,[13],inactive
